# How the values were obtained:
# Assay in all cases: PBM binding z-score (relative to random genomic background probes); higher = stronger binding; sequences stand for … in GC…GCGATTGACAGCGTAGAATGAAGG
# [1] = tested on: FXR:RXRa (NR concentration 270 nM, RXRa partner concentration 90 nM)
# Summary of the method: (§1)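 Binding z-scores were set against random background probes. The data came from custom Agilent 4×180K protein-binding microarrays carrying double-stranded probes with 34-nt variable regions, incubated 1 h with ligand-free nuclear receptor dimers. Partner-specific antibodies detected binding, and scanned fluorescence was regression-normalized.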
# [2] = tested on: LXRa:RXRa (NR concentration 270 nM, RXRa partner concentration 90 nM)
# Summary of the method: as §1
# [3] = tested on: LXRa homodimer (NR concentration 270 nM)
# Summary of the method: as §1
# [4] = tested on: LXRb:RXRa (NR concentration 270 nM, RXRa partner concentration 90 nM)
# Summary of the method: as §1
# [5] = tested on: LXRb homodimer (NR concentration 270 nM)
# Summary of the method: as §1
# [6] = tested on: PPARa:RXRa (NR concentration 270 nM, RXRa partner concentration 90 nM)
# Summary of the method: as §1
# [7] = tested on: PPARg:RXRa (NR concentration 180 nM, RXRa partner concentration 90 nM)
# Summary of the method: as §1
# [8] = tested on: PPARg:RXRa 270nM:90nM, anti-RXR (NR concentration 270 nM, RXRa partner concentration 90 nM)
# Summary of the method: as §1
# [9] = tested on: PPARg:RXRa 30nM:10nM, anti-RXR (NR concentration 30 nM, RXRa partner concentration 10 nM)
# Summary of the method: as §1
# [10] = tested on: PPARg:RXRa 90nM:30nM, anti-RXR (NR concentration 90 nM, RXRa partner concentration 30 nM)
# Summary of the method: as §1
# [11] = tested on: PPARg:RXRa DBDmut IVT, anti-RXR (DBD mutation: RXRa K156A/R161A, NR concentration 270 nM, RXRa partner concentration 90 nM)
# Summary of the method: as §1
# [12] = tested on: PPARg:RXRa IVT, anti-PPARg (NR concentration 270 nM, RXRa partner concentration 90 nM)
# Summary of the method: as §1
# [13] = tested on: PPARg DBDmut:RXRa IVT, anti-PPARg (DBD mutation: PPARg1 K132A/R137A, NR concentration 270 nM, RXRa partner concentration 90 nM)
# Summary of the method: as §1
# [14] = tested on: PPARg DBDmut IVT, anti-PPARg (DBD mutation: PPARg1 K132A/R137A, NR concentration 270 nM)
# Summary of the method: as §1
# [15] = tested on: PPARg homodimer (NR concentration 180 nM)
# Summary of the method: as §1
# [16] = tested on: PXR:RXRa (NR concentration 270 nM, RXRa partner concentration 90 nM)
# Summary of the method: as §1
# [17] = tested on: PXR homodimer (NR concentration 270 nM)
# Summary of the method: as §1
# [18] = tested on: RARa:RXR (NR concentration 270 nM, RXRa partner concentration 90 nM)
# Summary of the method: as §1
# [19] = tested on: RARa homodimer (NR concentration 270 nM)
# Summary of the method: as §1
# [20] = tested on: RARb:RXRa (NR concentration 270 nM, RXRa partner concentration 90 nM)
# Summary of the method: as §1
Sequence,PBM binding z-score [1],PBM binding z-score [2],PBM binding z-score [3],PBM binding z-score [4],PBM binding z-score [5],PBM binding z-score [6],PBM binding z-score [7],PBM binding z-score [8],PBM binding z-score [9],PBM binding z-score [10],PBM binding z-score [11],PBM binding z-score [12],PBM binding z-score [13],PBM binding z-score [14],PBM binding z-score [15],PBM binding z-score [16],PBM binding z-score [17],PBM binding z-score [18],PBM binding z-score [19],PBM binding z-score [20]
AGGCAAAGTTCATCTAGGTAACGTAAGATATGCT,6.62,5.97,4.54,3.71,1.35,4.88,5.55,5.87,2.83,4.72,1.08,3.73,1.34,0.748,3.08,5.33,6.34,3.96,1.67,4.72
ATATGTAGGTTACATCTGGGTCATTCAGGCTATG,1.65,3.57,1.05,2.18,0.621,4.01,5.41,4.89,2.26,3.88,7.49,7.53,2.55,1.93,1.95,2.11,1.05,2.38,0.399,2.18
CCTGCTAGGTCATGGTCAGCTATTCTACAGTATG,3.41,2.49,0.199,1.79,-0.409,3.28,2.34,2.63,0.534,1.64,4.23,3.4,-0.449,-0.223,2.13,1.28,-0.498,2.3,-0.317,3.95
CCTGCTAGGTCAATGGTCAGCTACAGCAGCTCGC,3.03,2.08,-0.0038,1.55,-0.217,2.98,4.03,5.1,2.52,4.92,4.55,3.95,-0.354,-0.419,1.53,1.04,-0.299,1.64,-0.404,3.58
CGTCCAAGGTCTGCAGGTCAGTGAAAGCGACGTG,0.149,0.12,-0.428,0.0193,-1.21,0.759,-0.32,0.0368,-0.45,-0.257,0.404,0.652,-0.578,-0.887,0.2,0.243,-0.548,0.466,-0.728,2.16
CCACGGAGGACAGAAGGTCAGAGCTGTCCGCTTT,1.39,1.72,-0.0316,1.33,-0.786,2.11,0.277,0.736,-0.771,0.384,0.376,0.519,-0.839,-1.85,0.926,1.56,-0.17,2.2,-0.0117,3.21
ATCTCTAGGTAAGTCTCAGTTCAGTGAAGAACGC,0.588,0.489,0.754,0.383,1.26,0.246,-0.297,0.387,0.236,0.632,1.77,1.38,1.04,1.5,1.22,1.23,2.14,0.749,1.44,0.564
CCTAGCAAGCCAATCTGGGTCACTCAAGGCTTGA,0.309,0.44,-0.472,0.641,-0.582,3.06,1.85,1.79,-0.259,0.994,3.85,4.86,-0.252,-0.0798,0.973,0.841,-0.371,1.69,-0.371,0.92
CCTTACGGGTCACTGACAGGCTATAGCATTTGGA,4.95,3.52,-0.0559,3.1,-0.0175,4.91,3.88,4.36,1.54,2.83,3.84,3.67,0.647,-0.225,2.27,2.94,-0.147,3.69,0.758,3.76
CCTACTGGGCCACGAAAGGTCATTGGTTCAGTGA,3.88,5.26,5.57,4.37,0.215,4.79,4.66,4.86,2.43,4.48,5.54,5.88,-0.165,-0.319,3.95,5.47,3.04,5.74,0.693,3.96
CCTTACGGGTCACTGACAGGTTATAGCCTTTGGA,5.57,4.01,0.368,3.43,-0.148,4.99,4.28,4.31,1.31,2.99,2.98,3.74,0.266,0.106,3.2,3.83,-0.0377,4.93,0.735,3.95
TTACCAAGGTGAATGTCGTTGATCCCTCTGTAGA,0.755,0.993,-0.247,0.681,-0.413,1.51,0.279,1.04,0.788,0.922,1.97,2.48,0.0323,0.0146,0.593,0.524,-0.383,1.12,0.309,1.34
GCGAGTGGGGCATCAGCAGGTTACCATAACTTAA,-0.42,-0.14,-0.135,1.15,0.239,1.15,0.528,0.575,-0.218,0.332,3.22,2.59,-0.589,-0.427,0.496,0.25,-0.251,0.531,-0.613,0.812
ATATCTAGGTAAGACTCAGTTCAGTGAAGAACGC,0.211,0.372,0.425,0.221,0.484,1.35,1.55,1.27,0.124,0.928,5.77,4.56,2.06,1.25,0.747,0.999,1.25,0.287,1.13,0.401
GCGATTGGGGCATCAGCAGGTTACCATAACTTAA,0.0293,-0.187,-0.243,1.24,-0.0268,0.814,0.255,-0.0261,-0.258,-0.582,1.79,0.996,-0.746,-0.408,0.245,0.113,-0.0157,0.281,-0.368,0.823
CGAACTAGTTCAGAACAGGACAGTGAAGGATGAT,0.0852,-0.165,-0.0634,-0.449,-0.667,-0.356,0.524,-0.523,-0.163,-0.675,-0.157,-0.211,0.34,0.0845,-0.297,0.137,0.378,0.131,-0.252,0.618
CCTACTGCGCCACGAAAGGTCATTGATTCAGTGA,3.86,5.05,5.64,4.54,2,4.35,1.08,3.21,0.979,1.98,0.564,1.65,1.03,0.0242,4.6,5.41,2.88,5.88,2.27,3.86
CCTTACGGGTCACAAGGTTATAGCACGACGAGCG,5.77,4.34,0.422,3.65,0.114,5.46,5.45,5.85,2.52,4.65,3.76,4.65,0.482,0.244,2.41,3.87,0.686,4.98,1.2,4.15
AGAACGAGGGCACGCTGAGTTTATAGCAGAGTAG,0.87,1.08,-0.437,0.283,-1.07,2.21,2.19,1.98,0.505,1.43,4.28,3.85,1.13,0.317,0.761,3.96,2.87,1.28,-0.418,2.63
TCGAGTGGGTTAGTCGGGGCATTCAGCCAACATA,0.26,0.197,0.0739,0.985,-0.295,0.659,-0.439,0.869,0.979,0.719,1.67,1.4,0.134,-0.527,0.359,0.291,0.241,0.255,0.0202,0.514
TCTTGTGGATCAATAGAGGTTAAGAAAGTGCGCT,0.938,3.27,0.355,1.91,0.376,1.63,-0.178,1.51,2.31,1.64,1.7,0.901,0.673,0.819,0.64,2.88,0.306,1.69,0.244,0.915
GCTCGGCGGACAAGGTCAGAGCTTTGTCCGTAGA,1.19,1.42,-0.598,0.784,-1.28,2.03,-0.519,0.435,-0.807,-0.297,-0.55,0.128,-1.6,-1.83,-0.129,1.55,-0.547,1.95,-0.932,2.81
GCATATAGGTAATACAAGGTGATAGTCCGATTGT,1.42,0.97,0.0526,-0.116,-0.184,0.93,1.32,0.737,0.438,0.536,4.05,2.84,1.05,1.46,0.142,0.0575,-0.157,0.688,0.359,-0.103
CGAACTAGGTCAGAACAGGAAAGTGAAGGATGAT,0.901,0.447,-0.258,0.38,-0.116,3.21,5.08,4.29,1.92,3.33,7.16,6.78,2.1,0.812,0.835,0.0929,-0.161,0.482,-0.00201,2.72
CCGAGTAGGTTATGTGGCATTCAGGCAACGGTGA,0.192,0.353,0.0932,0.0215,-0.284,0.798,0.853,1.85,-0.095,0.651,3.28,2.2,-0.431,-0.42,0.696,-0.298,-0.313,-0.131,0.978,0.573
ATATGTAGGTTAGCTGGGTTCATTCAGACTAGGC,1.75,4.53,2.19,2.2,0.361,3.76,4.18,3.74,1.75,2.89,6.03,6.16,1.92,2.15,2.07,6.34,7.23,2.56,1.06,1.35
TGAATGAGGTTATAAGATGAGGGAACGTTGCAAA,1.51,1.28,-0.0389,1.09,0.338,2.36,1.1,1.61,1.03,1.43,1.09,1.5,0.967,0.169,0.684,0.72,-0.291,1.49,0.262,1.19
TCTTGTAGATGAGCAGGTTAAGAAAGCTGGCCAA,-0.174,-0.248,-0.441,-0.166,-1.02,0.327,-0.56,0.706,1.86,1.32,0.934,-0.183,-0.514,0.12,0.00499,0.02,-0.92,0.211,-0.441,-0.439
